According to PubChem BioAssay (NCI):
The panel holds about 79,000 compounds, 15% with a hit somewhere; the sample as a whole holds those more often. Values without a mark were called inactive. The source made the active and inactive calls. No stated cut-off is given here; in the data, active means growth inhibition above about 70%; inactive means the rest.

Columns and labels:
[1] = NCI Yeast Anticancer Drug Screen. Data for the rad50 strain (AID 155);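 further: 0% = growth of vehicle-only cultures of the same strain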; details: S. cerevisiae rad50 strain growth inhibition, stronger effect = higher value
Outline: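 Readout: growth inhibition relative to vehicle-treated cultures. Compound exposure was carried out in a genetically defined yeast strain deficient in DNA damage repair.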

[2] = NCI Yeast Anticancer Drug Screen. Data for the mec2-1 strain (AID 157); details: S. cerevisiae mec2-1 strain, stronger effect = higher value
Outline: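 Each compound was tested on mec2-1 yeast, a strain altered in DNA damage repair or cell cycle control. Growth inhibition is reported relative to vehicle.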

[3] = NCI Yeast Anticancer Drug Screen. Data for the sgs1 mgt1 strain (AID 161);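 further: 0% = growth of cultures given vehicle only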; details: S. cerevisiae sgs1 mgt1 strain, stronger effect = higher value
Outline: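 Test agents were incubated with a DNA-repair-mutant yeast strain. Growth was then read and compared against vehicle-treated controls.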

[4] = NCI Yeast Anticancer Drug Screen. Data for the cln2 rad14 strain (AID 165);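 further: 0% = growth equal to vehicle treated cultures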; details: S. cerevisiae cln2 rad14 strain, stronger effect = higher value
Outline: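 Test compounds were added to cln2 rad14 yeast cultures; inhibition of growth was then determined by comparison with vehicle treatment.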

[5] = NCI Yeast Anticancer Drug Screen. Data for the bub3 strain (AID 167); details: S. cerevisiae bub3 mutant strain, stronger effect = higher value
Outline: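 Readout: yeast growth inhibition, expressed relative to vehicle-only wells. The test organism is a mutant strain from a panel with lesions in DNA repair or checkpoint genes.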

[6] = NCI Yeast Anticancer Drug Screen. Data for the mlh1 rad18 strain (AID 175); details: S. cerevisiae mlh1 rad18 strain growth inhibition, stronger effect = higher value
Outline: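 Inhibition values reflect reduced growth of mutant yeast versus vehicle-treated controls following compound exposure; the mutations affect DNA damage repair.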

[7] = at 5.0 µM (retest, dose inferred, filed as 0.5)
[8] = at 50.0 µM (retest, dose inferred, filed as 5.0)

## OCCOSCCO
[1]; [7]
  growth inhibition: 5%
[1]; [8]
  growth inhibition: -4%
[1]; at 50.0 µM
  growth inhibition: -0.05%
[2]; [7]
  growth inhibition: 2%
[2]; [8]
  growth inhibition: -4%
[2]; at 50.0 µM
  growth inhibition: -14.1%
[3]; [7]
  growth inhibition: -8%
[3]; [8]
  growth inhibition: -2%
[3]; at 50.0 µM
  growth inhibition: 10.2%
[4]; [7]
  growth inhibition: 6%
[4]; [8]
  growth inhibition: 2%
[4]; at 50.0 µM
  growth inhibition: 15.8%
[5]; [7]
  growth inhibition: 2%
[5]; [8]
  growth inhibition: 6%
[5]; at 50.0 µM
  growth inhibition: -6.5%
[6]; [7]
  growth inhibition: 4%
[6]; [8]
  growth inhibition: -4%
[6]; at 50.0 µM
  growth inhibition: -14.1%

## O=C(/C=C/c1ccccc1)CCC1C(=O)c2ccccc2C1=O
[1]; [7]
  growth inhibition: 24%
[1]; [8]
  growth inhibition: 40%
[1]; at 50.0 µM
  growth inhibition: 3.25%
[2]; [7]
  growth inhibition: 10%
[2]; [8]
  growth inhibition: 33%
[2]; at 50.0 µM
  growth inhibition: -9%
[3]; [7]
  growth inhibition: 14%
[3]; [8]
  growth inhibition: 42%
[3]; at 50.0 µM
  growth inhibition: 1.05%
[4]; [7]
  growth inhibition: 10%
[4]; [8]
  growth inhibition: 20%
[4]; at 50.0 µM
  growth inhibition: 17.8%
[5]; [7]
  growth inhibition: 12%
[5]; [8]
  growth inhibition: 51%
[5]; at 50.0 µM
  growth inhibition: -12.6%
[6]; [7]
  growth inhibition: 22%
[6]; [8]
  growth inhibition: 50%
[6]; at 50.0 µM
  growth inhibition: 4.6%

## Nc1nc(-c2ccccc2)nc(N)c1N=O
[1]; [7]
  growth inhibition: 50%
[1]; [8]
  growth inhibition: 99% (active)
[1]; at 50.0 µM
  growth inhibition: 87.4% (active)
[2]; [7]
  growth inhibition: 63%
[2]; [8]
  growth inhibition: 98% (active)
[2]; at 50.0 µM
  growth inhibition: 89.5% (active)
[3]; [7]
  growth inhibition: 50%
[3]; [8]
  growth inhibition: 99% (active)
[3]; at 50.0 µM
  growth inhibition: 91.5% (active)
[4]; [7]
  growth inhibition: 52%
[4]; [8]
  growth inhibition: 100% (active)
[4]; at 50.0 µM
  growth inhibition: 77% (active)
[5]; [7]
  growth inhibition: 82% (active)
[5]; [8]
  growth inhibition: 97% (active)
[5]; at 50.0 µM
  growth inhibition: 89.2% (active)
[6]; [7]
  growth inhibition: 49%
[6]; [8]
  growth inhibition: 67%
[6]; at 50.0 µM
  growth inhibition: 88.5% (active)

## S=C1SCN(Cc2cccs2)CN1Cc1cccs1
[1]; [7]
  growth inhibition: 58%
[1]; [8]
  growth inhibition: 95% (active)
[1]; at 50.0 µM
  growth inhibition: 71.2% (active)
[2]; [7]
  growth inhibition: 42%
[2]; [8]
  growth inhibition: 96% (active)
[2]; at 50.0 µM
  growth inhibition: 71.5% (active)
[3]; [7]
  growth inhibition: 55%
[3]; [8]
  growth inhibition: 99% (active)
[3]; at 50.0 µM
  growth inhibition: 77.7% (active)
[4]; [7]
  growth inhibition: 23%
[4]; [8]
  growth inhibition: 73% (active)
[4]; at 50.0 µM
  growth inhibition: 30.4%
[5]; [7]
  growth inhibition: 37%
[5]; [8]
  growth inhibition: 91% (active)
[5]; at 50.0 µM
  growth inhibition: 80.7% (active)
[6]; [7]
  growth inhibition: 63%
[6]; [8]
  growth inhibition: 96% (active)
[6]; at 50.0 µM
  growth inhibition: 74.7% (active)

## O=C(CBr)c1ccc(OC(=O)c2ccccc2)cc1
[1]; [7]
  growth inhibition: 97% (active)
[1]; [8]
  growth inhibition: 99% (active)
[1]; at 50.0 µM
  growth inhibition: 45.3%
[2]; [7]
  growth inhibition: 100% (active)
[2]; [8]
  growth inhibition: 99% (active)
[2]; at 50.0 µM
  growth inhibition: 13.1%
[3]; [7]
  growth inhibition: 100% (active)
[3]; [8]
  growth inhibition: 100% (active)
[3]; at 50.0 µM
  growth inhibition: 18.4%
[4]; [7]
  growth inhibition: 44%
[4]; [8]
  growth inhibition: 99% (active)
[4]; at 50.0 µM
  growth inhibition: -12.7%
[5]; [7]
  growth inhibition: 100% (active)
[5]; [8]
  growth inhibition: 100% (active)
[5]; at 50.0 µM
  growth inhibition: 45.8%
[6]; [7]
  growth inhibition: 62%
[6]; [8]
  growth inhibition: 98% (active)
[6]; at 50.0 µM
  growth inhibition: 74.5% (active)

## N#CCc1cccc2ccccc12
[1]; [7]
  growth inhibition: 3%
[1]; [8]
  growth inhibition: 6%
[1]; at 50.0 µM
  growth inhibition: 13.7%
[2]; [7]
  growth inhibition: 1%
[2]; [8]
  growth inhibition: 10%
[2]; at 50.0 µM
  growth inhibition: -16.8%
[3]; [7]
  growth inhibition: 0%
[3]; [8]
  growth inhibition: 4%
[3]; at 50.0 µM
  growth inhibition: -14.2%
[4]; [7]
  growth inhibition: -2%
[4]; [8]
  growth inhibition: 3%
[4]; at 50.0 µM
  growth inhibition: -17.1%
[5]; [7]
  growth inhibition: 0%
[5]; [8]
  growth inhibition: -4%
[5]; at 50.0 µM
  growth inhibition: -9.9%
[6]; [7]
  growth inhibition: 5%
[6]; [8]
  growth inhibition: 10%
[6]; at 50.0 µM
  growth inhibition: 5%

## CCCCCCCCCCCCCCCCCC1=NCCCN1CCO
[1]; [7]
  growth inhibition: 7%
[1]; [8]
  growth inhibition: 6%
[1]; at 50.0 µM
  growth inhibition: 96.8% (active)
[2]; [7]
  growth inhibition: 5%
[2]; [8]
  growth inhibition: 5%
[2]; at 50.0 µM
  growth inhibition: 87.5% (active)
[3]; [7]
  growth inhibition: 14%
[3]; [8]
  growth inhibition: 8%
[3]; at 50.0 µM
  growth inhibition: 40%
[4]; [7]
  growth inhibition: 9%
[4]; [8]
  growth inhibition: 5%
[4]; at 50.0 µM
  growth inhibition: -41.6%
[5]; [7]
  growth inhibition: 4%
[5]; [8]
  growth inhibition: 7%
[5]; at 50.0 µM
  growth inhibition: 61.1%
[6]; [7]
  growth inhibition: 23%
[6]; [8]
  growth inhibition: 7%
[6]; at 50.0 µM
  growth inhibition: 83% (active)

## O=C1C=CC(O)=CC1=P(c1ccccc1)(c1ccccc1)c1ccccc1
[1]; [7]
  growth inhibition: 2%
[1]; [8]
  growth inhibition: 11%
[1]; at 50.0 µM
  growth inhibition: 48.1%
[2]; [7]
  growth inhibition: -1%
[2]; [8]
  growth inhibition: 6%
[2]; at 50.0 µM
  growth inhibition: -8.55%
[3]; [7]
  growth inhibition: -1%
[3]; [8]
  growth inhibition: 2%
[3]; at 50.0 µM
  growth inhibition: 47.5%
[4]; [7]
  growth inhibition: -2%
[4]; [8]
  growth inhibition: -3%
[4]; at 50.0 µM
  growth inhibition: 7.4%
[5]; [7]
  growth inhibition: -4%
[5]; [8]
  growth inhibition: 2%
[5]; at 50.0 µM
  growth inhibition: 25.9%
[6]; [7]
  growth inhibition: 3%
[6]; [8]
  growth inhibition: 8%
[6]; at 50.0 µM
  growth inhibition: 34.5%

## O=S(=O)(O)c1cnccn1
[1]; [7]
  growth inhibition: 0%
[1]; [8]
  growth inhibition: -4%
[1]; at 50.0 µM
  growth inhibition: 91.3% (active)
[2]; [7]
  growth inhibition: -2%
[2]; [8]
  growth inhibition: -3%
[2]; at 50.0 µM
  growth inhibition: 98.3% (active)
[3]; [7]
  growth inhibition: -4%
[3]; [8]
  growth inhibition: -3%
[3]; at 50.0 µM
  growth inhibition: 87.8% (active)
[4]; [7]
  growth inhibition: 0%
[4]; [8]
  growth inhibition: 3%
[4]; at 50.0 µM
  growth inhibition: 80.8% (active)
[5]; [7]
  growth inhibition: 2%
[5]; [8]
  growth inhibition: 6%
[5]; at 50.0 µM
  growth inhibition: 96.9% (active)
[6]; [7]
  growth inhibition: 1%
[6]; [8]
  growth inhibition: -2%
[6]; at 50.0 µM
  growth inhibition: 80.9% (active)

## [Cl-].[Rh+3].c1ccc(-c2ccnc3c2ccc2c(-c4ccccc4)ccnc23)cc1.c1ccc(-c2ccnc3c2ccc2c(-c4ccccc4)ccnc23)cc1.c1ccc(-c2ccnc3c2ccc2c(-c4ccccc4)ccnc23)cc1
[1]; [7]
  growth inhibition: -27%
[1]; [8]
  growth inhibition: 65%
[1]; at 50.0 µM
  growth inhibition: 97.1% (active)
[2]; [7]
  growth inhibition: -15%
[2]; [8]
  growth inhibition: 26%
[2]; at 50.0 µM
  growth inhibition: 88.9% (active)
[3]; [7]
  growth inhibition: -10%
[3]; [8]
  growth inhibition: 87% (active)
[3]; at 50.0 µM
  growth inhibition: 94.5% (active)
[4]; [7]
  growth inhibition: -4%
[4]; [8]
  growth inhibition: 43%
[4]; at 50.0 µM
  growth inhibition: 85.7% (active)
[5]; [7]
  growth inhibition: -7%
[5]; [8]
  growth inhibition: 38%
[5]; at 50.0 µM
  growth inhibition: 90.8% (active)
[6]; [7]
  growth inhibition: -12%
[6]; [8]
  growth inhibition: 88% (active)
[6]; at 50.0 µM
  growth inhibition: 95.9% (active)

## CCC(C)(O)Cc1ccc(Cl)cc1 (stereo unspecified)
[1]; [7]
  growth inhibition: 4%
[1]; [8]
  growth inhibition: -3%
[1]; at 50.0 µM
  growth inhibition: -14.7%
[2]; [7]
  growth inhibition: 1%
[2]; [8]
  growth inhibition: -2%
[2]; at 50.0 µM
  growth inhibition: 41.9%
[3]; [7]
  growth inhibition: 0%
[3]; [8]
  growth inhibition: -1%
[3]; at 50.0 µM
  growth inhibition: 1.65%
[4]; [7]
  growth inhibition: 3%
[4]; [8]
  growth inhibition: -5%
[4]; at 50.0 µM
  growth inhibition: -39.8%
[5]; [7]
  growth inhibition: -6%
[5]; [8]
  growth inhibition: -7%
[5]; at 50.0 µM
  growth inhibition: -23.3%
[6]; [7]
  growth inhibition: 3%
[6]; [8]
  growth inhibition: -5%
[6]; at 50.0 µM
  growth inhibition: -6.8%

## NC(=Nc1nc(-c2ccccn2)cc2ccccc12)c1ccccn1
[1]; [7]
  growth inhibition: 54%
[1]; [8]
  growth inhibition: 70% (active)
[1]; at 50.0 µM
  growth inhibition: 77.2% (active)
[2]; [7]
  growth inhibition: 54%
[2]; [8]
  growth inhibition: 66%
[2]; at 50.0 µM
  growth inhibition: 67.7%
[3]; [7]
  growth inhibition: 64%
[3]; [8]
  growth inhibition: 72% (active)
[3]; at 50.0 µM
  growth inhibition: 69.2%
[4]; [7]
  growth inhibition: 60%
[4]; [8]
  growth inhibition: 71% (active)
[4]; at 50.0 µM
  growth inhibition: 68.6%
[5]; [7]
  growth inhibition: 73% (active)
[5]; [8]
  growth inhibition: 77% (active)
[5]; at 50.0 µM
  growth inhibition: 71.3% (active)
[6]; [7]
  growth inhibition: 61%
[6]; [8]
  growth inhibition: 69%
[6]; at 50.0 µM
  growth inhibition: 72.2% (active)
